From PubChem BioAssay AID1159580 (chemical genetic matrix, 2015)
Out of some 5,500 compounds screened, about 2,000 (36%) were called active. About 18% were inconclusive and are not listed. Rule as the data show it: active = normalized growth mostly below about 0.91 (no sharp cut-off); inconclusive = no clear call, values can overlap the other calls; inactive = mostly above about 0.92. The list shows a part of the results.

Assay: chemical genetic growth profiling, strain panel (AID 1159580);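 also: tested at 20 µM; growth read once vehicle control cultures reached saturation at 30 °C; 1 = growth at the plate median or of vehicle wells; lower values mean less growth of the strain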
Conditions: growth OD

Measured: normalized growth

NC1=NCCN1CC(=O)O
inactive: S. cerevisiae deletion strains, locus YJR043C, strain POL32, hits give low values 0.98 | S. cerevisiae deletion strains, locus YJR066W, strain TOR1, hits give low values 0.989 | S. cerevisiae deletion strains, locus YKL009W, strain mrt4, hits give low values 0.968 | S. cerevisiae deletion strains, locus YKL068W, hits give low values 0.986 | S. cerevisiae deletion strains, locus YKL085W, strain MDH1 (second series), hits give low values 0.983 | S. cerevisiae deletion strains, locus YKL085W, strain MDH1, hits give low values 0.983 | S. cerevisiae deletion strains, locus YKL160W, strain elf1, hits give low values 1.04 | S. cerevisiae deletion strains, locus YKL190W, strain CNB1, hits give low values 0.978 | S. cerevisiae deletion strains, locus YKR001C, strain vps1, hits give low values 0.989 | S. cerevisiae deletion strains, locus YKR026C, strain gcn3, hits give low values 1.03 | S. cerevisiae deletion strains, locus YKR091W, strain srl3, hits give low values 1.01 | S. cerevisiae deletion strains, locus YLL001W, strain dnm1, hits give low values 0.984 | S. cerevisiae deletion strains, locus YLL026W, hits give low values 1.01 | S. cerevisiae deletion strains, locus YLL041C, strain sdh2, hits give low values 1.01 | S. cerevisiae deletion strains, locus YLR027C, strain aat2, hits give low values 1.02 | S. cerevisiae deletion strains, locus YLR039C, strain RIC1, hits give low values 0.964 | S. cerevisiae deletion strains, locus YLR058C, strain SHM2, hits give low values 0.975 | S. cerevisiae deletion strains, locus YLR102C, strain apc9, hits give low values 0.986 | S. cerevisiae deletion strains, locus YLR113W, strain HOG1, hits give low values 0.983 | S. cerevisiae deletion strains, locus YLR221C, strain rsa3, hits give low values 0.987 | S. cerevisiae deletion strains, locus YLR258W, strain gsy2, hits give low values 0.996 | S. cerevisiae deletion strains, locus YLR262C, strain YPT6 (second series), hits give low values 1.02 | S. cerevisiae deletion strains, locus YLR262C, strain YPT6, hits give low values 0.958 | S. cerevisiae deletion strains, locus YLR268W, strain sec22, hits give low values 0.99 | S. cerevisiae deletion strains, locus YLR320W, strain mms22, hits give low values 0.957 | S. cerevisiae deletion strains, locus YLR330W, strain CHS5, hits give low values 1 | S. cerevisiae deletion strains, locus YLR342W, strain FKS1 (second series), hits give low values 1.01 | S. cerevisiae deletion strains, locus YLR342W, strain FKS1, hits give low values 1.02 | S. cerevisiae deletion strains, locus YLR357W, strain rsc2, hits give low values 1.03 | S. cerevisiae deletion strains, locus YLR370C, strain arc18, hits give low values 1.01 | S. cerevisiae deletion strains, locus YLR371W, strain rom2, hits give low values 0.996 | S. cerevisiae deletion strains, locus YLR384C, strain iki3, hits give low values 1.01 | S. cerevisiae deletion strains, locus YLR418C, strain cdc73, hits give low values 0.995 | S. cerevisiae deletion strains, locus YML016C, strain PPZ1, hits give low values 0.986 | S. cerevisiae deletion strains, locus YML032C, strain rad52, hits give low values 0.994 | S. cerevisiae deletion strains, locus YML120C, strain ndi1, hits give low values 0.998 | S. cerevisiae deletion strains, locus YML124C, strain tub3, hits give low values 0.995 | S. cerevisiae deletion strains, locus YMR058W, strain fet3, hits give low values 1.02 | S. cerevisiae deletion strains, locus YMR078C, strain ctf18, hits give low values 0.994 | S. cerevisiae deletion strains, locus YMR125W, strain sto1, hits give low values 1.02 | S. cerevisiae deletion strains, locus YMR129W, hits give low values 1 | S. cerevisiae deletion strains, locus YMR205C, strain PFK2, hits give low values 1.02 | S. cerevisiae deletion strains, locus YMR223W, strain ubp8, hits give low values 0.992 | S. cerevisiae deletion strains, locus YMR231W, strain pep5, hits give low values 1.02 | S. cerevisiae deletion strains, locus YMR307W, strain GAS1, hits give low values 1.05 | S. cerevisiae deletion strains, locus YNL067W, strain RPL9B, hits give low values 0.966 | S. cerevisiae deletion strains, locus YNL071W, strain lat1, hits give low values 0.983 | S. cerevisiae deletion strains, locus YNL153C, strain GIM3, hits give low values 0.989 | S. cerevisiae deletion strains, locus YNL183C, strain NPR1, hits give low values 0.919 | S. cerevisiae deletion strains, locus YNL209W, strain ssb2, hits give low values 1.03 | S. cerevisiae deletion strains, locus YNL233W, strain BNI4, hits give low values 0.974 | S. cerevisiae deletion strains, locus YNL248C, strain rpa49, hits give low values 1.03 | S. cerevisiae deletion strains, locus YNL250W, strain rad50, hits give low values 0.973 | S. cerevisiae deletion strains, locus YNL271C, strain bni1, hits give low values 0.998 | S. cerevisiae deletion strains, locus YNL298W, strain CLA4, hits give low values 0.996 | S. cerevisiae deletion strains, locus YNL307C, strain MCK1, hits give low values 0.993 | S. cerevisiae deletion strains, locus YNL322C, strain KRE1 (second series), hits give low values 1.02 | S. cerevisiae deletion strains, locus YNR049C, strain mso1, hits give low values 1.01 | S. cerevisiae deletion strains, locus YNR052C, strain pop2, hits give low values 0.998 | S. cerevisiae deletion strains, locus YOL006C, strain TOP1, hits give low values 0.944 | S. cerevisiae deletion strains, locus YOL012C, strain htz1 0.788 | S. cerevisiae deletion strains, locus YOL147C, strain pex11, hits give low values 0.995 | S. cerevisiae deletion strains, locus YOR001W, strain rrp6, hits give low values 0.966 | S. cerevisiae deletion strains, locus YOR061W, strain CKA2, hits give low values 0.958 | S. cerevisiae deletion strains, locus YOR069W, strain VPS5, hits give low values 0.995 | S. cerevisiae deletion strains, locus YOR070C, strain gyp1, hits give low values 1.02 | S. cerevisiae deletion strains, locus YOR080W, strain dia2, hits give low values 1.03 | S. cerevisiae deletion strains, locus YOR083W, strain WHI5, hits give low values 0.959 | S. cerevisiae deletion strains, locus YOR106W, strain vam3, hits give low values 1.03 | S. cerevisiae deletion strains, locus YOR136W, strain idh2, hits give low values 0.986 | S. cerevisiae deletion strains, locus YOR144C, strain elg1, hits give low values 0.992 | S. cerevisiae deletion strains, locus YOR184W, strain ser1, hits give low values 1.01 | S. cerevisiae deletion strains, locus YOR231W, strain MKK1, hits give low values 0.966 | S. cerevisiae deletion strains, locus YOR265W, strain rbl2, hits give low values 0.994 | S. cerevisiae deletion strains, locus YOR270C, strain vph1, hits give low values 0.924 | S. cerevisiae deletion strains, locus YOR290C, strain snf2, hits give low values 1.01 | S. cerevisiae deletion strains, locus YOR316C, strain cot1, hits give low values 0.989 | S. cerevisiae deletion strains, locus YPL051W, strain arl3, hits give low values 0.997 | S. cerevisiae deletion strains, locus YPL055C, strain LGE1, hits give low values 0.918 | S. cerevisiae deletion strains, locus YPL078C, strain atp4, hits give low values 1.03 | S. cerevisiae deletion strains, locus YPL106C, strain sse1, hits give low values 1.01 | S. cerevisiae deletion strains, locus YPL240C, strain hsp82, hits give low values 1.01 | S. cerevisiae deletion strains, locus YPL256C, strain CLN2, hits give low values 0.953 | S. cerevisiae deletion strains, locus YPR119W, strain clb2, hits give low values 0.983 | S. cerevisiae deletion strains, locus YPR141C, strain kar3, hits give low values 0.988 | S. cerevisiae deletion strains, locus YPR163C, strain tif3, hits give low values 0.986 | S. cerevisiae deletion strains, locus YPR167C, strain met16, hits give low values 0.993 | S. cerevisiae deletion strains, strain wtn01, hits give low values 0.995 | S. cerevisiae strains, strain wild type, hits give low values 0.982
